Results: PubChem BioAssay (NCI)
Where “and” joins values, the source holds several entries; their conditions need not be identical. Equal entries are not always repeated. Compounds without any hit were thinned out: in the full panel of roughly 79,000, 15% have a hit. A number with no mark means an inactive call. Calls of active or inactive are those of the source. No stated cut-off is given here; in the data, active means growth inhibition above about 70%; inactive means the rest.

Test: NCI Yeast Anticancer Drug Screen. Data for the mlh1 rad18 strain (AID 175)
Conditions: S. cerevisiae mlh1 rad18 strain growth inhibition, stronger effect = higher value
Method: Growth inhibition of yeast strains with defined genetic alterations is measured as a screen for potential anti-cancer activity. Selected strains with alterations in DNA damage repair or cell cycle control were exposed to compounds and growth inhibition was measured relative to vehicle treated controls. The strain used in this assay is mlh1 rad18

[1] = at 5.0 µM (retest, dose inferred, filed as 0.5)
[2] = at 50.0 µM (retest, dose inferred, filed as 5.0)

| Structure (SMILES) | growth inhibition [1] [%] | growth inhibition [2] | growth inhibition (at 50.0 µM) |
| --- | --- | --- | --- |
| CCC(CC)(c1ccccc1)C(O)c1ccccc1 (stereo not given) | 2 | 96% (active) |  |
| C=C(CO)C(=O)OC1CC(=C)C2CC(O)C(C)C2C2OC(=O)C(=C)C12 (stereo not given) | 26 | 98% (active) | 87.7% (active) |
| CCN1CCCC(Nc2cc(C)nc(/N=C(/N)Nc3ccc(Cl)c(Cl)c3)n2)C1 (stereo not given) | 57 | 97% (active) | 83.2% (active) |
| COc1ccc2c(c1)c(CC(=O)O)c(C)n2C(=O)c1ccc(Cl)cc1 | -1 | 39% | 72% (active) |
| Cc1oc2c(C)c3oc(=O)cc(C)c3cc2c1CCl | 47 | 96% (active) | 90.7% (active) |
| CCN(CC)c1ccc(/C=C\C(=O)c2ccc(NC(C)=O)cc2)cc1 | -21 | -9% | 52% |
| COc1cc(OC)c(/C=C/c2c3ccccc3cc[n+]2C)c(OC)c1 | 50 | 68% | 54.1% |
| CCCc1cc(=O)oc2c3c(c4c(c12)OC(C)(C)CC4)OC(C)[C@H](C)[C@@H]3O (stereo not given in full) | 31 | 94% (active) | 77% (active) |
| OCCNC(c1ccc(Cl)cc1)C(O)c1ccc(Cl)cc1 (stereo not given) | -4 | 59% |  |
| CCOc1ccc(C(CN2CCOCC2)C(C)=O)cc1OC (stereo not given) | -18 | 86% (active) | 63.8% |
| O=C1Nc2ccc(Br)cc2C1=O | -9 | 91% (active) | 99.6% (active) |
| O=[N+]([O-])c1ccc(N2CCN(Cc3ccccc3)CC2)c2c1no[n+]2[O-] | 39 | 97% (active) | 88.3% (active) |
| CCOc1ccc(C(C[N+](=O)[O-])Sc2ccccc2N)cc1 (stereo not given) | 45 | 59% | 87% (active) |
| COc1c2occc2c(OC)c2c(=O)cc(C)oc12 |  |  | 22.1% and 9.4% |
| OC1Cc2ccccc2CC1O (stereo not given) |  |  | -5.8% and -14.7% |
| O=C(NC(=O)c1cn(C2OC(CO)C(O)C2O)c(=O)[nH]c1=O)OCc1ccccc1 (stereo not given) |  |  | -19.6% and 0.55% |
